# Data as given in the supplement of paper PMC13380429.
# Experiments:
# [1] = tested on: Vero E6 infected with SARS-CoV-2; assay: morphology score (similarity to uninfected cells); higher = more like uninfected cells; conditions: 24 h
# [2] = tested on: Vero E6 infected with SARS-CoV-2; assay: SARS-CoV-2 infection rate relative to infected DMSO; higher = more infection, active = 60 or less; conditions: 24 h
Structure (SMILES),morphology score [1],SARS-CoV-2 infection rate [2]
Cc1ccc(-c2cn3c4c(sc3n2)CCCC4)cc1 [pifithrin-cyclic] (10 µM),-0.115,106% (inactive)
CC(C)NC(=O)c1ccc(C#Cc2ccncc2)cn1 (10 µM),0.0135,102% (inactive)
CCOP(=S)(OCC)Oc1ccc2c(C)c(Cl)c(=O)oc2c1 [coumophos] (10 µM),-0.0715,110% (inactive)
COC(=O)[C@H](Cc1cccc(C(=N)N)c1)[C@@H](C)NC(=O)c1ccc(-c2cc[n+]([O-])cc2)cc1 [otamixaban] (10 µM),-0.0764,100% (inactive)
CCO/N=C(\C(=O)N[C@@H]1C(=O)N2C(C(=O)[O-])=C(Sc3nc(-c4cc[n+](C)cc4)cs3)CS[C@H]12)c1nsc(NP(=O)(O)O)n1 [ceftaroline-fosamil] (10 µM),0.242,87.5% (inactive)
CC#CC(=O)N1CCC[C@H]1c1nc(-c2ccc(C(=O)Nc3ccccn3)cc2)c2c(N)nccn12 [acalabrutinib] (10 µM),-0.00394,108% (inactive)
O=[N+]([O-])c1cc([N+](=O)[O-])c(/C=C/c2ccc(Cl)c(Cl)c2)cc1/C=C/c1ccc(Cl)c(Cl)c1 (10 µM),0.192,97.5% (inactive)
c1cnc(NCc2ccc(CNc3ncccn3)cc2)nc1 (10 µM),0.18,112% (inactive)
O=C1c2ccccc2-n2c1nc1ccccc1c2=O [tryptanthrin] (10 µM),0.145,96% (inactive)
CN(CC(=O)O)C(=N)N [creatine] (10 µM),0.0148,113% (inactive)
CC[C@H]1OC(=O)C[C@@H](O)[C@H](C)[C@@H](O[C@@H]2O[C@H](C)[C@@H](O[C@H]3C[C@@](C)(O)[C@@H](O)[C@H](C)O3)[C@H](N(C)C)[C@H]2O)[C@@H](CC=O)C[C@@H](C)C(=O)/C=C/C(C)=C/[C@@H]1CO[C@@H]1O[C@H](C)[C@@H](O)[C@@H](OC)[C@H]1OC (0.833333 µM),-0.000376,81% (inactive)
O=C1c2ccccc2C(=O)c2ccccc21 [anthraquinone] (10 µM),0.166,103% (inactive)
CC(C)(C#N)c1ccc(N2C(=O)OCc3cnc4ccc(-c5cnc6ccccc6c5)cc4c32)cc1 (10 µM),0.22,104% (inactive)
COc1ccc2cc(-c3cc(-c4cc(Cl)cc(Cl)c4)nn3[C@@H](C)c3ccc(C(=O)NCCC(=O)O)cc3)ccc2c1 (10 µM),0.164,106% (inactive)
Cc1ccsc1/C=C/C1=NCCCN1C [morantel] (10 µM),-0.00401,99.5% (inactive)
C=C1/C(=C\C=C2/CCC[C@]3(C)[C@@H]([C@H](C)CCCC(C)C)CC[C@@H]23)C[C@@H](O)C[C@@H]1O [alfacalcidol] (10 µM),0.0852,98% (inactive)
CCCCCCOC(=O)CCC(=O)CN [hexaminolevulinate] (10 µM),0.0924,102% (inactive)
COc1cccc2c1C(=O)c1c(O)c3c(c(O)c1C2=O)C[C@@](O)(/C(CO)=N/NC(=O)CCCCCN1C(=O)C=CC1=O)C[C@@H]3O[C@H]1C[C@H](N)[C@H](O)[C@H](C)O1 [aldoxorubicin] (0.833333 µM),-0.0766,109% (inactive)
Cc1cc2cc3c(C)cc(=O)oc3c(C)c2o1 [trioxsalen] (10 µM),0.133,94% (inactive)
CC(C)(C)c1ccc(CN(Cc2cccc(OCC(=O)O)c2)S(=O)(=O)c2cccnc2)cc1 [evatanepag] (10 µM),-0.0093,97.5% (inactive)
O=C(O)c1ccccc1O [salicylic-acid] (10 µM),0.0239,107% (inactive)
COc1cc(N2CCC(N3CCN(C)CC3)CC2)ccc1Nc1ncc(Cl)c(Nc2ccccc2P(C)(C)=O)n1 [brigatinib] (0.833333 µM),-0.178,105% (inactive)
CN1Cc2ccccc2[C@@H]2c3cccc4[nH]cc(c34)C[C@H]21 (10 µM),0.609,95.5% (inactive)
COc1ccc(-c2nc(N3CCOCC3)c3sc(CN(C)c4ncc(C(=O)NO)cn4)cc3n2)cn1 (10 µM),-0.449,116% (inactive)
O=C(O)Cn1nnc(-c2cc(N3CCC(Oc4cc(F)ccc4Br)CC3)no2)n1 (10 µM),0.00994,104% (inactive)
COc1cccc(-c2cc(=O)c3ccccc3o2)c1N (10 µM),-0.25,118% (inactive)
